Measurements: PubChem BioAssay
Calls of active or inactive are those of the source.

Legend:
[1] = small molecules captured by biotinylated probe aFSTL3 – biochemical, small-molecule microarray, fluorescence 635/667, stem cell growth factor project, primary screen (AID 1064); details: higher = more signal;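 note: measures binding of the biotinylated anti-FSTL3 antibody to printed compounds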
[2] = binders from COS7 lysate, DM2A8 probe, primary screen, torsin A project, cell lysate, small-molecule microarray, fluorescence 635/667 (AID 1065); details: higher = more signal, COS7 lysate expressing mutant human TOR1A
[3] = small molecules captured by biotinylated probe aFGF2 – biochemical, small-molecule microarray, fluorescence 635/667, stem cell growth factor project, primary screen (AID 1067); details: higher = more signal;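 note: measures binding of biotinylated aFGF2 protein to printed compounds on slides; z-score merges feature fluorescence and signal-to-noise across triplicate slides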
[4] = small molecules captured by biotinylated probe aFGF10 – biochemical, small-molecule microarray, fluorescence 635/667, stem cell growth factor project, primary screen (AID 1071); details: higher = more signal;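 note: score merges 667 nm spot intensity and signal to noise from triplicate slides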
[5] = target: Neurogenic locus notch homolog protein 2 (Homo sapiens) (UniProt Q04721); experiment: small molecules binding Notch2 protein – biochemical, small-molecule microarray, 635 nm fluorescence, stem cell growth factors, primary screen (AID 1073); details: higher = more signal
[6] = target: Pro-neuregulin-1, membrane-bound isoform (Homo sapiens) (UniProt Q02297); experiment: small molecules binding neuregulin-1 protein – biochemical, small-molecule microarray, fluorescence 635/667, psychiatric disease protein project, primary screen (AID 1075); details: NRG1 binding, 635 nm fluorescence, higher = more signal;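 note: score combines 667 nm spot fluorescence with signal to noise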
[7] = tested on: Neuregulin-1 EGF-like domain; experiment: small molecules binding NRG1 EGF domain – biochemical, small-molecule microarray, 635 nm fluorescence, primary screen (AID 1081); details: higher = more signal;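 note: binding of the protein to compounds printed on small-molecule microarray slides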
[8] = FRG1 expression reporter modulators in myotubes – cell-based, C2C12 myotubes, firefly/Renilla luciferase, luminescence, FRG1 inhibition for FSHD, primary screen (AID 1084); details: FRG1 promoter luciferase, higher = more signal, called active from +8 up or from −8 down
[9] = small molecules captured by biotinylated probe aFST – biochemical, small-molecule microarray, fluorescence 635/667, stem cell growth factor project, primary screen (AID 1086); details: higher = more signal;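 note: score merges 667 nm fluorescence with signal-to-noise of each printed compound spot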
[10] = binders of probe aHhip on microarray, primary screen, stem cell growth factor project, biochemical, small-molecule microarray, fluorescence 635/667 (AID 1087); details: higher = more signal;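 note: score merges spot fluorescence at 667nm with spot signal to noise ratio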
[11] = tested on: PRMT1 (protein arginine N-methyltransferase 1); experiment: small molecules binding arginine methyltransferase PRMT1 – biochemical, small-molecule microarray, 635 nm fluorescence, primary screen (AID 1088); details: higher = more signal;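 note: binding of Prmt1 protein to compounds spotted on small-molecule microarray slides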
[12] = growth effects on S. cerevisiae YJM789 – YJM789 clinical isolate, OD600, 24 h, basal, primary screen (AID 1089); details: higher = more signal, called active from +8 up or from −8 down;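 note: growth of clinical yeast isolate S. cerevisiae YJM 789 seeded 1000 cells per well; test concentration not given here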
[13] = S. pombe growth modifiers, basal conditions – strain 972, OD600, 24 h, no modulator, primary screen (AID 1090);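 note: basal condition with compound alone and no growth modifier present; test concentration not given here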; details: S. pombe 972 growth, higher = more signal, called active from +8 up or from −8 down
[14] = budding yeast growth modifiers under rapamycin – strain BY4716, OD600, 96 h, primary screen (AID 1091); note: test concentration not given here; details: S. cerevisiae BY4716 + rapamycin, higher = more signal, called active from +8 up or from −8 down
[15] = target: Torsin-1A-interacting protein 2 (Homo sapiens) (UniProt Q8NFQ8); experiment: small molecules binding lysate-expressed LULL1 – cell lysate, human LULL1 lysate, 635/667 nm fluorescence, primary screen (AID 1092); details: small-molecule microarray, hLULL1 lysate binding, 635 nm fluorescence; higher = more signal;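 note: probe is lysate of COS7 cells overexpressing human LULL1; score merges per-feature 667 nm fluorescence with signal-to-noise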
[16] = optical density change of DRC41 E. coli – strain DRC41, OD650, 24 h, E. coli filamentation project, primary screen (AID 1093);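 note: MC1000 strain lacking acrAB efflux and sulA so SOS filamentation is blocked; test concentration not given here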; details: E. coli DRC41 growth, higher = more signal, called active from +8 up or from −8 down
[17] = probe aLefty2 binding to arrayed compounds – biochemical, biotinylated probe, 635/667 nm fluorescence, primary screen (AID 1094); details: small-molecule microarray, higher = more signal;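 note: score merges spot fluorescence near 667 nm with spot signal-to-noise ratio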
[18] = tested on: Noggin (protein binding on small-molecule microarray); experiment: small molecules binding Noggin protein – biochemical, 635/667 nm fluorescence, primary screen (AID 1095); details: 635 nm fluorescence, higher = more signal;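 note: score merges 667 nm feature fluorescence with signal to noise over triplicate slides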
[19] = target: Neurogenic locus notch homolog protein 3 (Homo sapiens) (UniProt Q9UM47); experiment: small molecules binding NOTCH3 protein – biochemical, 635/667 nm fluorescence, primary screen (AID 1096); details: small-molecule microarray, 635 nm fluorescence, higher = more signal
[20] = probe aEGFR binding to arrayed compounds – biochemical, biotinylated probe, 635/667 nm fluorescence, primary screen (AID 1097); details: small-molecule microarray, higher = more signal;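 note: probe is a biotinylated anti-EGFR antibody binding compounds printed on slides; score combines fluorescence near 667 nm and signal to noise of each spot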

Chain of Pro-neuregulin-1, membrane-bound isoform (Homo sapiens) (Q02297 whole entry, looked up, the tested form may be a part, canonical isoform): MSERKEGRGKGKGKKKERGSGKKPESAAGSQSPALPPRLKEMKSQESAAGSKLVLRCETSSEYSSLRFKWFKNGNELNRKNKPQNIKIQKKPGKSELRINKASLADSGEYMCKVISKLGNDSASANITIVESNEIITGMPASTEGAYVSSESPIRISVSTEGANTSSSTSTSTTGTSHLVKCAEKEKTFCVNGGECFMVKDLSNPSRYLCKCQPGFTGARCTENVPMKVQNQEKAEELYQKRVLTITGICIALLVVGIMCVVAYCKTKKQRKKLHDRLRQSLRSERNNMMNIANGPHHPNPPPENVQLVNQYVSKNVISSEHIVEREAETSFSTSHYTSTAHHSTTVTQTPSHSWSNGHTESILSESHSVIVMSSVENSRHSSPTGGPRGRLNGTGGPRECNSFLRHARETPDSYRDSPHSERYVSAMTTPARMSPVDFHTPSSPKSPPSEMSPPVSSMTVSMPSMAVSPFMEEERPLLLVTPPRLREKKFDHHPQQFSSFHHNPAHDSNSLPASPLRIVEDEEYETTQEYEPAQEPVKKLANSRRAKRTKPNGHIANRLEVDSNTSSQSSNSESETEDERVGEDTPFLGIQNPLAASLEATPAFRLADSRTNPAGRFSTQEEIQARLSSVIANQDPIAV
Chain of Neurogenic locus notch homolog protein 2 (Homo sapiens) (Q04721 whole entry, looked up, canonical isoform): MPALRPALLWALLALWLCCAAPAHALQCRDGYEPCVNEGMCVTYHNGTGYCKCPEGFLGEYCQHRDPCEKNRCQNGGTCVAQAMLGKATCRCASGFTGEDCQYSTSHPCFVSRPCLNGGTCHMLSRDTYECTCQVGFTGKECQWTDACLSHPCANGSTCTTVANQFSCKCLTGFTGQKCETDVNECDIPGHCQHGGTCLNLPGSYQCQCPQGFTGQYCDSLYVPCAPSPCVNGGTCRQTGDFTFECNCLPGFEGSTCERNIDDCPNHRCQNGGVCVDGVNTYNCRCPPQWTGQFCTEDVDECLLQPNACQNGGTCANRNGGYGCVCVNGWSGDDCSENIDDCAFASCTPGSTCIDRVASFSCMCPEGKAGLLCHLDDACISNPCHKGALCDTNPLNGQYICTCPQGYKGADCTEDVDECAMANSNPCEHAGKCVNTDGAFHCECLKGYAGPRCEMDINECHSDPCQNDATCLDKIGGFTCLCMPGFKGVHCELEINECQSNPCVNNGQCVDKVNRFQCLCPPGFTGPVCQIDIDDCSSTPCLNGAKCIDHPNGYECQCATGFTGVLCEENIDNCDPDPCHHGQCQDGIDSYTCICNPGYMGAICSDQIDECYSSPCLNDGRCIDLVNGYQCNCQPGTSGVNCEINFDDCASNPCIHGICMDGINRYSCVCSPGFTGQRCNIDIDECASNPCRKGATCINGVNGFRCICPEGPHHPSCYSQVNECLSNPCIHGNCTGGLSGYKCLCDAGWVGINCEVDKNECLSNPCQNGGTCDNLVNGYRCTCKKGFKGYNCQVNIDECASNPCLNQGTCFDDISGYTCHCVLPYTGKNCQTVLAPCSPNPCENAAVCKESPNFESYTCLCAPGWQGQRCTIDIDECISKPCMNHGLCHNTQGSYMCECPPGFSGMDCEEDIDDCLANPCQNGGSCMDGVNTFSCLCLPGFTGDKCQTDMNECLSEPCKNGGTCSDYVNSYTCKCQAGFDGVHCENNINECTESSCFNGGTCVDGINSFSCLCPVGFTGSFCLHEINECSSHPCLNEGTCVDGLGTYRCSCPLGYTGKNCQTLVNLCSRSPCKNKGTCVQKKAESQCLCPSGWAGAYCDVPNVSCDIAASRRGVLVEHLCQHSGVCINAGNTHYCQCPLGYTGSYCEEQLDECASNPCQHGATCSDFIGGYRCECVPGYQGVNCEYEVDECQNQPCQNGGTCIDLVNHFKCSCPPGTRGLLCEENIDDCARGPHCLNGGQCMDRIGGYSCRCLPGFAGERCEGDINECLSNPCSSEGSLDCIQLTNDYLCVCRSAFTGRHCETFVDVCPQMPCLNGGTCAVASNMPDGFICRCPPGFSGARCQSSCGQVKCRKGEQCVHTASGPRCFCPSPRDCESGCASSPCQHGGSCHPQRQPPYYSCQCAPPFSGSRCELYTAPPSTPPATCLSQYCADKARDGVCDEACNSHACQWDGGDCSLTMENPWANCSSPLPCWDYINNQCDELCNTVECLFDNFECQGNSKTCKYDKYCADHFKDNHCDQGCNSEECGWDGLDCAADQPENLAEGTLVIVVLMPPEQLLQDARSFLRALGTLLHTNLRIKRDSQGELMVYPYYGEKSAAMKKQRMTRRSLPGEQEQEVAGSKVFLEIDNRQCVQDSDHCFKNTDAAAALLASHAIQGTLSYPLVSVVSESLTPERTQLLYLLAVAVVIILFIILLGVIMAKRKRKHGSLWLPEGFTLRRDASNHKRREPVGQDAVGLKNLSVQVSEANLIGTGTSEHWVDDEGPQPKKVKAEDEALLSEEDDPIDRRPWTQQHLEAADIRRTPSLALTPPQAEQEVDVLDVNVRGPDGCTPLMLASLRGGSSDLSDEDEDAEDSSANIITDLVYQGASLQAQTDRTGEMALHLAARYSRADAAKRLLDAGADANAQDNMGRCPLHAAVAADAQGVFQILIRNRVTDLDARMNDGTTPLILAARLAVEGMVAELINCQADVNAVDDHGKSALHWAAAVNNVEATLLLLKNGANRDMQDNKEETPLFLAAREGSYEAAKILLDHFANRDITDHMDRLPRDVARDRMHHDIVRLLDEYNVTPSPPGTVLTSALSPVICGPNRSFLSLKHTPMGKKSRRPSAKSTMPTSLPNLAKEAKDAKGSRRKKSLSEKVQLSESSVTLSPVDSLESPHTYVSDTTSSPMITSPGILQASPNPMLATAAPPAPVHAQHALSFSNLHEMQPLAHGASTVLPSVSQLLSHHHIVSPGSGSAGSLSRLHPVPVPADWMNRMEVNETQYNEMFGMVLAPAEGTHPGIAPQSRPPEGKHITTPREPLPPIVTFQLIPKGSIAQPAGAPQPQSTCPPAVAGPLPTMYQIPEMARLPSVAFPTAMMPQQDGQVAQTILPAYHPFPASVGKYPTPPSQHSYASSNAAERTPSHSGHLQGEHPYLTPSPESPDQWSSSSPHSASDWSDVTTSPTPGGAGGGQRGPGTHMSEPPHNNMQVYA
Chain of Torsin-1A-interacting protein 2 (Homo sapiens) (Q8NFQ8 whole entry, looked up): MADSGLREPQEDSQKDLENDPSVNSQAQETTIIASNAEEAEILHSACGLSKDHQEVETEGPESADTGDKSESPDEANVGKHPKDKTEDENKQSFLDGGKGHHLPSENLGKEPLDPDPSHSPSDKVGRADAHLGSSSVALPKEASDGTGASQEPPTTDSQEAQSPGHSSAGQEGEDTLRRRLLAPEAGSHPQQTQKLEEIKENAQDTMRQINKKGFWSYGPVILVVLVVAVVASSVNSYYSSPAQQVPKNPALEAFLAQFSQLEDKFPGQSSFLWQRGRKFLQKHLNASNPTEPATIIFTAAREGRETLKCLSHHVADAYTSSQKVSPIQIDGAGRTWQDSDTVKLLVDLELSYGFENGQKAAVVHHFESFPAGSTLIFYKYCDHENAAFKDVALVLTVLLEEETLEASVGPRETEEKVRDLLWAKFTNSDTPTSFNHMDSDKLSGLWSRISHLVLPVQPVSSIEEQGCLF

| SMILES | composite z-score [1] | composite z-score [2] | composite z-score [3] | composite z-score [4] | composite z-score [5] | composite z-score [6] | composite z-score [7] | z-score [8] | composite z-score [9] | composite z-score [10] | composite z-score [11] | z-score [12] | z-score [13] | z-score [14] | composite z-score [15] | z-score [16] | composite z-score [17] | composite z-score [18] | composite z-score [19] | composite z-score [20] |
| --- | --- | --- | --- | --- | --- | --- | --- | --- | --- | --- | --- | --- | --- | --- | --- | --- | --- | --- | --- | --- |
| CCOC(=O)C[C@H]1[C@H](OC(=O)c2ccc(-c3ccccc3)cc2)[C@@H](NC(=O)c2ccc3ccccc3c2)c2cc(OCCCO)ccc2N1C(=O)Cc1ccc(OC)cc1 | -0.325 | 0.228 | 0.0325 | 0.0493 | 0.425 | 0.15 | -0.733 | 1.21 (inactive) | 0.628 | -0.134 | 0.265 | -1.32 (inactive) | 0.636 (inactive) | -0.115 (inactive) | 0.948 | 0.0672 (inactive) | -0.124 | -0.205 | -0.209 | -0.128 |
| C=C(C(=O)CC[C@H](OC(C)=O)c1ccc(OCCO)cc1)C(C)C | -0.398 | 0.194 | -0.134 | 0.991 | 1.49 | 0.0987 | -0.108 | -2.5 (inactive) | 0.0745 | 0.174 | 1.19 | -24.6 (active) | -20.5 (active) | -4.29 (inactive) | 0.739 | 2.11 (inactive) | -0.212 | 1.22 | 0.801 | -0.156 |
| COc1ccc(C#Cc2ccc3c(c2)[C@]2(C(=O)N3)[C@H](c3ccc(O)cc3)N3[C@H](c4ccccc4)[C@H](c4ccccc4)OC(=O)[C@H]3[C@@H]2C(=O)NC[C@H](O)c2ccccc2)cc1 | -0.127 | 0.0172 | -0.0599 | 0.776 | 0.757 | 0.563 | 1.15 | 0.72 (inactive) | 0.317 | -0.288 | 0.958 | 2.29 (inactive) | 0.241 (inactive) | 1.75 (inactive) | 2.17 | 0.864 (inactive) | -0.0778 | 0.897 | 1.01 | 0.0221 |
| COc1ccc(C(O)C2C=CC3C(=O)N(c4ccccc4)C(=O)C3N2Nc2ccc([N+](=O)[O-])cc2)cc1OCc1ccccc1 (stereo not given) | 2 | -0.14 | 0.649 | 1.06 | 1.29 | 2.06 | 1.26 | 0.565 (inactive) | 2.36 | 1.2 | 0.923 | -0.225 (inactive) | 1.57 (inactive) | 0.989 (inactive) | 2.72 | -1.29 (inactive) | 1.25 | 0.322 | 1.11 | 0.852 |
| COC(=O)C(CC#Cc1ccc2c(c1)[C@]1(C(=O)N2)[C@H](c2ccc(OCCO)cc2)N2[C@H](c3ccccc3)[C@H](c3ccccc3)OC(=O)[C@H]2[C@@H]1C(=O)NC[C@H](O)c1ccccc1)C(=O)OC | 0.194 | 0.855 | -0.0011 | 1.12 | 0.694 | 1.29 | 1.26 | 1.03 (inactive) | -0.0592 | 0.0274 | 1.54 | 2.37 (inactive) | 0.31 (inactive) | 7.43 (inactive) | 2.41 | 1.89 (inactive) | -0.141 | 0.617 | 0.908 | -0.0856 |
